How the values were obtained:
Type in all cases: functional
[1] = molecular target: Solute carrier family 2, facilitated glucose transporter member 1 (Homo sapiens) (UniProt P11166); assay: ST_JUDE_LEISH: Cytotoxicity at 2uM final concentration against transgenic Leishmania Mexicana promastigotes LmGLUT1 that are glucose transport deficient and complemented with the human glucose transporter GLUT1. Activity is measured by DNA content using SYBR green in vitro
[2] = molecular target: Hexose transporter 1 (Plasmodium falciparum) (UniProt O97467); assay: ST_JUDE_LEISH: Cytotoxicity at 2uM final concentration against transgenic Leishmania Mexicana promastigotes LmPfHT that are glucose transport deficient and complemented with the Plasmodium falciparum hexose transporter. Activity is measured by DNA content using SYBR green in vitro
[3] = molecular target: Glucose transporter (Leishmania mexicana) (UniProt O61059); assay: ST_JUDE_LEISH: Cytotoxicity at 2uM final concentration against transgenic Leishmania Mexicana promastigotes LmGT2 that are glucose transport deficient and complemented with the L. Mexicana glucose transporter 2. Activity is measured by DNA content using SYBR green in vitro

Sequence of Solute carrier family 2, facilitated glucose transporter member 1 (Homo sapiens) (P11166 whole entry): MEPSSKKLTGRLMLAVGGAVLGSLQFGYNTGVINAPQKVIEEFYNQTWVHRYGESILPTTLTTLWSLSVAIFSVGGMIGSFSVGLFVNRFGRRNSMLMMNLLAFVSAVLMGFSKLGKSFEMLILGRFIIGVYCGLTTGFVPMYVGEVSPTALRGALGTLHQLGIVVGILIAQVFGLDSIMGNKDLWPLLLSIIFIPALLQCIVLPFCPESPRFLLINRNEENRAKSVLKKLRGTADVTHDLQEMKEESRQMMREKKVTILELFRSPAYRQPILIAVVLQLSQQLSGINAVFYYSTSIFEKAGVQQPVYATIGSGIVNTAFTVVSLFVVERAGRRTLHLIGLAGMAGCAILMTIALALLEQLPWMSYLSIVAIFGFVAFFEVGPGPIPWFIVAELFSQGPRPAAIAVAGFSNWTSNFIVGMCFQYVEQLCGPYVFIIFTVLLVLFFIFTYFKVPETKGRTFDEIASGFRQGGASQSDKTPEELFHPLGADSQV

## Cc1ccc(-n2nc3ccc(NC(=O)c4ccc([N+](=O)[O-])o4)cc3n2)cc1C
[1]
  inhibition: 60.8%
[2]
  inhibition: 82.4%
[3]
  inhibition: 40.3%

## S=c1nc(-c2ccccc2)n2ccsc2n1
[1]
  inhibition: 1.86%
[2]
  inhibition: 2%
[3]
  inhibition: 2.44%

## CO/C(=C\C=C/c1cc2cc(Cl)c(Cl)cc2[nH]1)C(=O)NC1CC(C)(C)N(C)C(C)(C)C1
[1]
  inhibition: 7.24%
[2]
  inhibition: 5.6%
[3]
  inhibition: 5.19%

## CCCN1CCN(Cc2ccc(-c3ccc(-c4nc5ccccc5[nH]4)s3)cc2)CC1
[1]
  inhibition: -0.29%
[2]
  inhibition: 2.1%
[3]
  inhibition: 1.19%

## Cc1ccc(N2CCN(CCCCNC(=O)c3ccc(NC(=O)c4ccc(Cl)cc4)cc3)CC2)c(C)c1
[1]
  inhibition: 3.93%
[2]
  inhibition: 5.9%
[3]
  inhibition: 2.64%

## CCCNC(=O)C1CCN(C(c2ccccc2)c2ccc(Cl)c(Cl)c2)CC1 (stereo unspecified)
[1]
  inhibition: 4.42%
[2]
  inhibition: 5.75%
[3]
  inhibition: 3%

## CN(C(=O)C(C)(C)Oc1ccc(Cl)cc1)C1CCN(CCCCCNC(=O)/C=C/c2ccc(Cl)c(Cl)c2)CC1
[1]
  inhibition: 1.85%
[2]
  inhibition: 2.76%
[3]
  inhibition: 0.52%

## CC(CCc1ccc(OCc2ccccc2)cc1)NCC(O)c1ccccc1 (stereo unspecified)
[1]
  inhibition: -1.32%
[2]
  inhibition: 0.43%
[3]
  inhibition: -0.69%

## COc1cccc(C2CCN(CCN3CCC(CNC(=O)c4ccc(-c5ccc(C(F)(F)F)cc5)cc4)CC3)CC2)c1
[1]
  inhibition: -0.53%
[2]
  inhibition: 1.07%
[3]
  inhibition: 1.17%

## N#Cc1ccccc1N1CCN(C2CCC(NC(=O)c3n[nH]c4cc(C(F)(F)F)ccc34)CC2)CC1 (stereo unspecified)
[1]
  inhibition: 2.94%
[2]
  inhibition: 1.88%
[3]
  inhibition: 0.43%

## FC(F)(F)COc1c(CCNCCCCNCCc2ccc3ccccc3c2OCC(F)(F)F)ccc2ccccc12
[1]
  inhibition: 105%
[2]
  inhibition: 103%
[3]
  inhibition: 108%

## COc1ccc(S(=O)(=O)NC2CCN(c3cc(C)nc(Nc4cccc(C#N)c4)n3)CC2)cc1
[1]
  inhibition: 4.31%
[2]
  inhibition: 1.33%
[3]
  inhibition: 0.61%

Reference: ChEMBL document CHEMBL3433997, “St. Jude Leishmania screening dataset” (2016)
